This is an account of results in PubChem BioAssay (NCI).

Assay [1] in a line: NCI Yeast Anticancer Drug Screen. Data for the rad50 strain (AID 155).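 Further: 0% = growth of vehicle-only cultures of the same strain.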 The conditions noted are these: S. cerevisiae rad50 strain growth inhibition; at 50.0 µM; stronger effect = higher value. An outline of the steps: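 Inhibition values express reduced yeast growth in compound-treated cultures relative to vehicle-treated controls.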
A short description of assay [2]: NCI Yeast Anticancer Drug Screen. Data for the mec2-1 strain (AID 157). The conditions noted are these: S. cerevisiae mec2-1 strain, at 50.0 µM, stronger effect = higher value. The procedure, abridged:
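Using mec2-1 yeast: add compound, measure growth, express inhibition versus vehicle-treated cultures.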

The nature of assay [3]: NCI Yeast Anticancer Drug Screen. Data for the sgs1 mgt1 strain (AID 161).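 Further: 0% = growth of cultures given vehicle only.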 The conditions noted are these: S. cerevisiae sgs1 mgt1 strain, at 50.0 µM, stronger effect = higher value. The procedure, abridged: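 This yeast growth screen uses a strain with defined DNA-repair lesions; compound-treated growth is compared with vehicle-treated growth.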
Assay [4] can be described thus: NCI Yeast Anticancer Drug Screen. Data for the cln2 rad14 strain (AID 165).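 Further: 0% = growth equal to vehicle treated cultures.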 The conditions noted are these: S. cerevisiae cln2 rad14 strain, at 50.0 µM, stronger effect = higher value. The procedure, abridged: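 Yeast strain cln2 rad14, bearing defects in cell cycle control and DNA repair, serves as the test system; values reflect growth inhibition compared with vehicle.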

Assay [5] is described as follows: NCI Yeast Anticancer Drug Screen. Data for the bub3 strain (AID 167). The settings on record: S. cerevisiae bub3 mutant strain, at 50.0 µM, stronger effect = higher value. The procedure, abridged:
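Steps: expose the mutant yeast strain to compound; grow alongside vehicle-treated cultures; measure growth; express inhibition against the vehicle cultures.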

A short description of assay [6]: NCI Yeast Anticancer Drug Screen. Data for the mlh1 rad18 strain (AID 175). The conditions noted are these: S. cerevisiae mlh1 rad18 strain growth inhibition; at 50.0 µM; stronger effect = higher value. The procedure, abridged: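 Steps: expose repair-defective yeast to compound; measure growth; express inhibition against vehicle-treated controls.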

Compounds without any hit were thinned out: in the full panel of roughly 79,000, 15% have a hit. Unmarked numbers belong to inactive results. Active and inactive are the calls of the source. No stated cut-off is given here; in the data, active means growth inhibition above about 70%; inactive means the rest.

As to `COc1cc2c(cc1OC)-c1ccc3cc4c(cc3c1N(C)C2)OCO4`, the growth inhibition in assay [1] was -3.8%; in assay [2], -36.6%; in assay [3], 9.8%; in assay [4] it was -4.65%; in assay [5], -12.7%; in assay [6] it was -2.65%.

For `CC(C)N(Cc1ccccc1)C(=O)Nc1ccc(Cc2ccc(NC(=O)N(Cc3ccccc3)C(C)C)cc2)cc1`, the growth inhibition in assay [1] was -0.7%; in assay [2] it was -12.3%; in assay [3], 0.35%; in assay [4] it was 18.4%; in assay [5], -10.1%; in assay [6], -8.3%.

Regarding `N#CC1=C(S)N(C2OC(CO)C(O)C(O)C2O)C(c2ccccc2)=CC1c1ccco1` (stereo not drawn), the growth inhibition in assay [1] was 36.1%; in assay [2], 13%; in assay [3] it was 4.85%; in assay [4], -12.4%; in assay [5], -3%; in assay [6] it was 27.6%.

Consider `CCOC(=O)C1CNCCC1=O` (stereo not drawn), for which the growth inhibition in assay [1] was -5.25%; in assay [2] it was -20.9%; in assay [3], -4.15%; in assay [4], -1.4%; in assay [5], -11.2%; in assay [6], -8.95%.

For the molecule `COc1cc2c(cc1OC)C(CC(=O)NN=C(C)C)NCC2` (stereo not drawn), the growth inhibition in assay [1] was -20.6%; in assay [2] it was -19.6%; in assay [3] it was -10.2%; in assay [4], 3.1%; in assay [5], -16.8%; in assay [6], -34.2%.

On to `COc1ccc2ccc3cccnc3c2n1`, for which the growth inhibition in assay [1] is 45.2%; in assay [2] it was 22.1%; in assay [3], 40.9%; in assay [4] it was -2.35%; in assay [5], 26.2%; in assay [6], 2%.

Turning to `COC(C[P+](Cc1ccccc1)(c1ccccc1)c1ccccc1)OC`, the growth inhibition is 66.9% in assay [1]; -2.7% in assay [2]; 39% in assay [3]; 2.4% in assay [4]; 4.1% in assay [5]; 4.35% in assay [6].

Take `C=C(CCl)CCl`: the growth inhibition in assay [1] was 42.4%; in assay [2], 12.2%; in assay [3] it was 39.1%; in assay [4], 12.5%; in assay [5], 46.3%; in assay [6] it was 36.5%.

For the molecule `C=C(NC(C)=O)C(=O)CCC(N)=O`, the growth inhibition in assay [1] was -0.75%; in assay [2] it was -0.7%; in assay [3], -7.5%; in assay [4], 1.75%; in assay [5] it was 4.75%; in assay [6], -53.7%.

On to `CCC(CCC(C)C)(SCC(N)=O)C(=O)O` (stereo not drawn), for which the growth inhibition in assay [1] is -4.75%; in assay [2], -5.15%; in assay [3], -26%; in assay [4], -39.3%; in assay [5], 0.2%; in assay [6] it was -38%.

Consider `O=c1cc(-c2ccccc2)nc(Sc2ccc([N+](=O)[O-])cc2[N+](=O)[O-])[nH]1`, for which the growth inhibition in assay [1] was 1.1%; in assay [2] it was 0.2%; in assay [3], -11.4%; in assay [4] it was 2.7%; in assay [5], 2.65%; in assay [6], 8.25%.

`CN(C)CCOc1ccccn1`: the growth inhibition is 9.45% in assay [1]; -27.4% in assay [2]; -5.35% in assay [3]; 7.75% in assay [4]; -21.7% in assay [5]; 0.3% in assay [6].

In the case of `CCOC(=O)CNCc1ccc(Cl)c(Cl)c1`, the growth inhibition in assay [1] is 16.1%; in assay [2], 4.15%; in assay [3], 28.2%; in assay [4] it was -15.6%; in assay [5], 26.9%; in assay [6] it was 21.9%.

Regarding `ClCc1c(Cl)c(Cl)c(CCl)c(Cl)c1Cl`, the growth inhibition in assay [1] is 2.75%; in assay [2] it was -10.9%; in assay [3] it was 3.1%; in assay [4] it was 20.6%; in assay [5], 12.6%; in assay [6] it was -10.1%.

Take `COc1nc2n[nH]nc2c(=O)n1C`: the growth inhibition in assay [1] is -5.75%; in assay [2], -10.8%; in assay [3], -13.1%; in assay [4] it was 13.7%; in assay [5] it was -5.1%; in assay [6] it was -21.6%.

In the case of `NC1(C(=O)O)CCCCC1`, the growth inhibition in assay [1] was -11.3%; in assay [2], -7.5%; in assay [3] it was -30.7%; in assay [4], -34.7%; in assay [5], -12.9%; in assay [6] it was -18.4%.

Turning to `Cc1cc(=O)[nH]c2c1CCCC2`, the growth inhibition in assay [1] is -13.7%; in assay [2], 10.8%; in assay [3] it was 10%; in assay [4] it was -38.4%; in assay [5], -26.6%; in assay [6], 8.25%.

With `O=C1CSC(c2ccc(Cl)c([N+](=O)[O-])c2)N1c1nncs1` (stereo not drawn), the growth inhibition was 7.9% in assay [1]; 4.6% in assay [2]; 24.2% in assay [3]; 12.7% in assay [4]; 10% in assay [5]; 25.1% in assay [6].

In the case of `CC(=O)C(C)(O)C(OP(=O)(O)O)c1ccccc1` (stereo not drawn), the growth inhibition was 0.65% in assay [1]; -10.5% in assay [2]; 4.6% in assay [3]; -37.4% in assay [4]; -11.1% in assay [5]; 3.55% in assay [6].

As for `C=CCCCCCCCC(O)C1C[C@H](O)C(CCCCC)O1` (stereo partly drawn), the growth inhibition in assay [1] is -0.8%; in assay [2] it was -16.9%; in assay [3], 9.25%; in assay [4], 1.15%; in assay [5], -17.2%; in assay [6] it was -5%.

For the molecule `O=C(O)C(CCCN1C(=O)c2ccccc2C1=O)N1C(=O)c2ccccc2C1=O` (stereo not drawn), the growth inhibition in assay [1] was -13.1%; in assay [2], -3.3%; in assay [3], -12.3%; in assay [4], -13.8%; in assay [5], -0.35%; in assay [6], -6.95%.

Consider `CC1=CC(C)(C)NC(=S)N1c1ccc(O)cc1`, for which the growth inhibition in assay [1] is 0%; in assay [2], -14.8%; in assay [3], 11.3%; in assay [4], -24.8%; in assay [5], 6.8%; in assay [6] it was 15.8%.

On to `CCN(CC)C(=O)C1CC=CCC1C(=O)O` (stereo not drawn), for which the growth inhibition in assay [1] is 41.3%; in assay [2], 19.3%; in assay [3] it was 23.9%; in assay [4] it was -38.5%; in assay [5] it was 1.85%; in assay [6] it was 30.1%.

As for `CN(C)CCCn1ncc(Sc2cc([N+](=O)[O-])ccc2N)c(Cl)c1=O`, the growth inhibition in assay [1] was 2.9%; in assay [2], -6.35%; in assay [3], -12.3%; in assay [4] it was -8.25%; in assay [5], -5.55%; in assay [6] it was -6.9%.

As to `CC(=O)Nc1c([N+](=O)[O-])cc(O)cc1[N+](=O)[O-]`, the growth inhibition in assay [1] was -17.9%; in assay [2] it was -15.7%; in assay [3], 12.3%; in assay [4], -26.3%; in assay [5], -16.9%; in assay [6], -8.45%.

For the molecule `Cc1ccccc1C(c1ccccc1C)c1ccccc1C`, the growth inhibition in assay [1] was -10.8%; in assay [2], 1%; in assay [3], -10.8%; in assay [4] it was -15.6%; in assay [5] it was 1.25%; in assay [6], -19.6%.

Consider `C=C(C)C1CC=C(C)/C(=N\O)C1` (stereo not drawn), for which the growth inhibition in assay [1] was -5.15%; in assay [2], -9.9%; in assay [3] it was -17.4%; in assay [4], 3.05%; in assay [5], 15%; in assay [6], -5.6%.

For `Cc1cccc(CSc2nc(N)nc3ncn(C4CC(O)C(CO)O4)c23)n1` (stereo not drawn), the growth inhibition in assay [1] was -20.9%; in assay [2], 3.5%; in assay [3], 10.7%; in assay [4] it was -48.2%; in assay [5], 2.05%; in assay [6], -19.6%.

Turning to `CCOc1c(N=Nc2ccccc2[N+](=O)[O-])c(C)nn1C(N)=S`, the growth inhibition in assay [1] is -6.5%; in assay [2], -5.95%; in assay [3], 24.5%; in assay [4], -26.8%; in assay [5], -20.9%; in assay [6], 17.4%.

Take `CC(=O)N1CN2C(=O)CCC2c2ccccc21` (stereo not drawn): the growth inhibition was -7.85% in assay [1]; 1.4% in assay [2]; -14.2% in assay [3]; 9.25% in assay [4]; -21.5% in assay [5]; -48.2% in assay [6].

For `CCCCNc1ccc([N+](=O)[O-])cc1[N+](=O)[O-]`, the growth inhibition in assay [1] was 16.2%; in assay [2], -15.4%; in assay [3], 18.4%; in assay [4], 6.55%; in assay [5], 41.9%; in assay [6], -0.6%.

As for `CCOC(=O)COc1cc2c(cc1Cc1ccc(OC)cc1)OCO2`, the growth inhibition was -5.4% in assay [1]; -7.45% in assay [2]; 5.45% in assay [3]; 6.2% in assay [4]; 39.4% in assay [5]; 11.7% in assay [6].

In the case of `COc1cc(C2c3cc4c(cc3OC(N3CCCCC3)C2C)OCO4)cc(OC)c1O` (stereo not drawn), the growth inhibition in assay [1] is 1.45%; in assay [2] it was -14.3%; in assay [3], -14.3%; in assay [4], 6.95%; in assay [5] it was -18.5%; in assay [6], -9.25%.

As for `C=Nc1ccc([N+](=O)[O-])c(N=C)c1`, the growth inhibition is -2.85% in assay [1]; -0.25% in assay [2]; -9.7% in assay [3]; -18% in assay [4]; 2.7% in assay [5]; 5.15% in assay [6].

For `COC(=O)c1ccc(NCc2cc(O)ccc2O)cc1O`, the growth inhibition in assay [1] is 88.5% (active); in assay [2], 90.5% (active); in assay [3], 83.7% (active); in assay [4], 67.7%; in assay [5] it was 84.8% (active); in assay [6], 91.5% (active).

On to `CSc1ccc(OC(=O)C(C)NC(=O)C(CO)NC(=O)OCc2ccccc2)cc1` (stereo not drawn), for which the growth inhibition in assay [1] is 5.85%; in assay [2] it was 1.55%; in assay [3] it was -1.05%; in assay [4], -2%; in assay [5], -1.6%; in assay [6], 15.2%.

On to `CCOC(=O)C(NC(=O)NCc1ccc(F)cc1)C(F)(F)F` (stereo not drawn), for which the growth inhibition in assay [1] was -46.7%; in assay [2] it was 2.2%; in assay [3], -31.5%; in assay [4], 19.4%; in assay [5], 51.9%; in assay [6] it was -43.1%.

In the case of `O=P(OC1=NCCN1Cc1ccccc1)(OC1=NCCN1Cc1ccccc1)N1CC1`, the growth inhibition in assay [1] was 16.9%; in assay [2], 5.6%; in assay [3], 21.7%; in assay [4], 32.4%; in assay [5], 3.75%; in assay [6] it was -6.2%.
